Results taken from PubChem BioAssay.
Active and inactive are the calls of the source.

Experiments:
[1] = binders of probe aFSTL3 on microarray, primary screen, stem cell growth factor project, biochemical, small-molecule microarray, fluorescence 635/667 (AID 1064); settings: higher = more signal;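 note: measures binding of the biotinylated anti-FSTL3 antibody to printed compounds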
[2] = binders from COS7 lysate, DM2A8 probe, primary screen, torsin A project, cell lysate, small-molecule microarray, fluorescence 635/667 (AID 1065); settings: higher = more signal, COS7 lysate expressing mutant human TOR1A
[3] = binders of probe aFGF2 on microarray, primary screen, stem cell growth factor project, biochemical, small-molecule microarray, fluorescence 635/667 (AID 1067); settings: higher = more signal;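 note: measures binding of biotinylated aFGF2 protein to printed compounds on slides; z-score merges feature fluorescence and signal-to-noise across triplicate slides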
[4] = binders of probe aFGF10 on microarray, primary screen, stem cell growth factor project, biochemical, small-molecule microarray, fluorescence 635/667 (AID 1071); settings: higher = more signal;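 note: score merges 667 nm spot intensity and signal to noise from triplicate slides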
[5] = molecular target: Neurogenic locus notch homolog protein 2 (Homo sapiens) (UniProt Q04721); assay: Notch2 binders on small-molecule microarrays, primary screen, biochemical, small-molecule microarray, 635 nm fluorescence, stem cell growth factors (AID 1073); settings: Notch2 binding, higher = more signal
[6] = molecular target: Pro-neuregulin-1, membrane-bound isoform (Homo sapiens) (UniProt Q02297); assay: NRG1 binders on small-molecule microarrays, primary screen, psychiatric disease protein project, biochemical, small-molecule microarray, fluorescence 635/667 (AID 1075); settings: NRG1 binding, 635 nm fluorescence, higher = more signal;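 note: score combines 667 nm spot fluorescence with signal to noise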
Sequence of Pro-neuregulin-1, membrane-bound isoform (Homo sapiens) (Q02297 whole entry, looked up, the tested form may be a part, canonical isoform): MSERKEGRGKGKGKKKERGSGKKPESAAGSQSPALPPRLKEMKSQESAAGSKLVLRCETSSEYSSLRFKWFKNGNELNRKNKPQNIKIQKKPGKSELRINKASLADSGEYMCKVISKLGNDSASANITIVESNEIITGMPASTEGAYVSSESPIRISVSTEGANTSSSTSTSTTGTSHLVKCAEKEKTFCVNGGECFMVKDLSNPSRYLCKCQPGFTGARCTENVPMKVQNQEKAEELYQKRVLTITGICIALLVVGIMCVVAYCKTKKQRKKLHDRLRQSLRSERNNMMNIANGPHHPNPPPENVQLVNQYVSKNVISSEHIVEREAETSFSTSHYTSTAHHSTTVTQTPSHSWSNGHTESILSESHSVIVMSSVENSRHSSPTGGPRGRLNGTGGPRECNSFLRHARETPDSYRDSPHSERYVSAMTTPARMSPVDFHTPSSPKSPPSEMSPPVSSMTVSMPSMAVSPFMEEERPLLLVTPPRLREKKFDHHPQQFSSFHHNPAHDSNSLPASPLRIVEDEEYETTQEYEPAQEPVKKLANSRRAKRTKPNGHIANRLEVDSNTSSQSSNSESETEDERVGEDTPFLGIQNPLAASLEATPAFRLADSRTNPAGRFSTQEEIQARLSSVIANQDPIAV

[7] = tested on: Neuregulin-1 EGF-like domain; assay: binders of neuregulin-1 EGF-like domain, primary screen, biochemical, small-molecule microarray, 635 nm fluorescence (AID 1081); settings: small-molecule microarray binding, higher = more signal;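 note: binding of the protein to compounds printed on small-molecule microarray slides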
[8] = FRG1 promoter luciferase signal modulators, primary screen, FRG1 inhibition for FSHD, cell-based, C2C12 myotubes, firefly/Renilla luciferase, luminescence (AID 1084); settings: higher = more signal, called active from +8 up or from −8 down
[9] = binders of probe aFST on microarray, primary screen, stem cell growth factor project, biochemical, small-molecule microarray, fluorescence 635/667 (AID 1086); settings: higher = more signal;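 note: score merges 667 nm fluorescence with signal-to-noise of each printed compound spot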
[10] = binders of probe aHhip on microarray, primary screen, stem cell growth factor project, biochemical, small-molecule microarray, fluorescence 635/667 (AID 1087); settings: higher = more signal;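 note: score merges spot fluorescence at 667nm with spot signal to noise ratio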
[11] = tested on: PRMT1 (protein arginine N-methyltransferase 1); assay: PRMT1 binders on small-molecule microarrays, primary screen, biochemical, small-molecule microarray, 635 nm fluorescence (AID 1088); settings: small-molecule microarray binding, higher = more signal;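 note: binding of Prmt1 protein to compounds spotted on small-molecule microarray slides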
[12] = yeast growth modulation, basal conditions, primary screen, YJM789 clinical isolate, OD600, 24 h (AID 1089);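 note: growth of clinical yeast isolate S. cerevisiae YJM 789 seeded 1000 cells per well; test concentration not given here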; settings: S. cerevisiae YJM789 growth, higher = more signal, called active from +8 up or from −8 down
[13] = fission yeast growth modulation, primary screen, strain 972, OD600, 24 h, no modulator (AID 1090);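 note: basal condition with compound alone and no growth modifier present; test concentration not given here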; settings: S. pombe 972 growth, higher = more signal, called active from +8 up or from −8 down
[14] = S. cerevisiae growth modulation with rapamycin, primary screen, strain BY4716, OD600, 96 h (AID 1091); settings: higher = more signal, called active from +8 up or from −8 down; note: test concentration not given here
[15] = molecular target: Torsin-1A-interacting protein 2 (Homo sapiens) (UniProt Q8NFQ8); assay: LULL1 binders on small-molecule microarray, primary screen, cell lysate, human LULL1 lysate, 635/667 nm fluorescence (AID 1092); settings: hLULL1 lysate binding, 635 nm fluorescence, higher = more signal;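 note: probe is lysate of COS7 cells overexpressing human LULL1; score merges per-feature 667 nm fluorescence with signal-to-noise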
Sequence of Torsin-1A-interacting protein 2 (Homo sapiens) (Q8NFQ8 whole entry, looked up): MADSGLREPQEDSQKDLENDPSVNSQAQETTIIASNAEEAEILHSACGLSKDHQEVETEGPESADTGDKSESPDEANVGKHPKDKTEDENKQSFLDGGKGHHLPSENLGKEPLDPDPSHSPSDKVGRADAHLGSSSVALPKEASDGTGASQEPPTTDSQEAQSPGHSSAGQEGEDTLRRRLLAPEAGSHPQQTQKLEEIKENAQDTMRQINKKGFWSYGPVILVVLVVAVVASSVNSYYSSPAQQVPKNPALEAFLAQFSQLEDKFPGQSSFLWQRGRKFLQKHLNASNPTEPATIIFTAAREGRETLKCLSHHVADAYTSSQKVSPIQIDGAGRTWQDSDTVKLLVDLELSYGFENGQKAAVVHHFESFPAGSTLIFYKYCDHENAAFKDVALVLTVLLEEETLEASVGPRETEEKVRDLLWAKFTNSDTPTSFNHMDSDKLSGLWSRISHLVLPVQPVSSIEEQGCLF

[16] = E. coli growth modulation, two-sided OD650, primary screen, E. coli filamentation project, strain DRC41, 24 h (AID 1093); settings: OD650, 24 h, higher = more signal, called active from +8 up or from −8 down;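 note: MC1000 strain lacking acrAB efflux and sulA so SOS filamentation is blocked; test concentration not given here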
[17] = small-molecule microarray binders of probe aLefty2, primary screen, biochemical, biotinylated probe, 635/667 nm fluorescence (AID 1094); settings: higher = more signal;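 note: score merges spot fluorescence near 667 nm with spot signal-to-noise ratio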
[18] = tested on: Noggin (protein binding on small-molecule microarray); assay: Noggin binders on small-molecule microarray, primary screen, biochemical, 635/667 nm fluorescence (AID 1095); settings: 635 nm fluorescence, higher = more signal;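 note: score merges 667 nm feature fluorescence with signal to noise over triplicate slides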
[19] = molecular target: Neurogenic locus notch homolog protein 3 (Homo sapiens) (UniProt Q9UM47); assay: NOTCH3 binders on small-molecule microarray, primary screen, biochemical, 635/667 nm fluorescence (AID 1096); settings: NOTCH3 binding, 635 nm fluorescence, higher = more signal
Sequence of Neurogenic locus notch homolog protein 3 (Homo sapiens) (Q9UM47 whole entry, looked up): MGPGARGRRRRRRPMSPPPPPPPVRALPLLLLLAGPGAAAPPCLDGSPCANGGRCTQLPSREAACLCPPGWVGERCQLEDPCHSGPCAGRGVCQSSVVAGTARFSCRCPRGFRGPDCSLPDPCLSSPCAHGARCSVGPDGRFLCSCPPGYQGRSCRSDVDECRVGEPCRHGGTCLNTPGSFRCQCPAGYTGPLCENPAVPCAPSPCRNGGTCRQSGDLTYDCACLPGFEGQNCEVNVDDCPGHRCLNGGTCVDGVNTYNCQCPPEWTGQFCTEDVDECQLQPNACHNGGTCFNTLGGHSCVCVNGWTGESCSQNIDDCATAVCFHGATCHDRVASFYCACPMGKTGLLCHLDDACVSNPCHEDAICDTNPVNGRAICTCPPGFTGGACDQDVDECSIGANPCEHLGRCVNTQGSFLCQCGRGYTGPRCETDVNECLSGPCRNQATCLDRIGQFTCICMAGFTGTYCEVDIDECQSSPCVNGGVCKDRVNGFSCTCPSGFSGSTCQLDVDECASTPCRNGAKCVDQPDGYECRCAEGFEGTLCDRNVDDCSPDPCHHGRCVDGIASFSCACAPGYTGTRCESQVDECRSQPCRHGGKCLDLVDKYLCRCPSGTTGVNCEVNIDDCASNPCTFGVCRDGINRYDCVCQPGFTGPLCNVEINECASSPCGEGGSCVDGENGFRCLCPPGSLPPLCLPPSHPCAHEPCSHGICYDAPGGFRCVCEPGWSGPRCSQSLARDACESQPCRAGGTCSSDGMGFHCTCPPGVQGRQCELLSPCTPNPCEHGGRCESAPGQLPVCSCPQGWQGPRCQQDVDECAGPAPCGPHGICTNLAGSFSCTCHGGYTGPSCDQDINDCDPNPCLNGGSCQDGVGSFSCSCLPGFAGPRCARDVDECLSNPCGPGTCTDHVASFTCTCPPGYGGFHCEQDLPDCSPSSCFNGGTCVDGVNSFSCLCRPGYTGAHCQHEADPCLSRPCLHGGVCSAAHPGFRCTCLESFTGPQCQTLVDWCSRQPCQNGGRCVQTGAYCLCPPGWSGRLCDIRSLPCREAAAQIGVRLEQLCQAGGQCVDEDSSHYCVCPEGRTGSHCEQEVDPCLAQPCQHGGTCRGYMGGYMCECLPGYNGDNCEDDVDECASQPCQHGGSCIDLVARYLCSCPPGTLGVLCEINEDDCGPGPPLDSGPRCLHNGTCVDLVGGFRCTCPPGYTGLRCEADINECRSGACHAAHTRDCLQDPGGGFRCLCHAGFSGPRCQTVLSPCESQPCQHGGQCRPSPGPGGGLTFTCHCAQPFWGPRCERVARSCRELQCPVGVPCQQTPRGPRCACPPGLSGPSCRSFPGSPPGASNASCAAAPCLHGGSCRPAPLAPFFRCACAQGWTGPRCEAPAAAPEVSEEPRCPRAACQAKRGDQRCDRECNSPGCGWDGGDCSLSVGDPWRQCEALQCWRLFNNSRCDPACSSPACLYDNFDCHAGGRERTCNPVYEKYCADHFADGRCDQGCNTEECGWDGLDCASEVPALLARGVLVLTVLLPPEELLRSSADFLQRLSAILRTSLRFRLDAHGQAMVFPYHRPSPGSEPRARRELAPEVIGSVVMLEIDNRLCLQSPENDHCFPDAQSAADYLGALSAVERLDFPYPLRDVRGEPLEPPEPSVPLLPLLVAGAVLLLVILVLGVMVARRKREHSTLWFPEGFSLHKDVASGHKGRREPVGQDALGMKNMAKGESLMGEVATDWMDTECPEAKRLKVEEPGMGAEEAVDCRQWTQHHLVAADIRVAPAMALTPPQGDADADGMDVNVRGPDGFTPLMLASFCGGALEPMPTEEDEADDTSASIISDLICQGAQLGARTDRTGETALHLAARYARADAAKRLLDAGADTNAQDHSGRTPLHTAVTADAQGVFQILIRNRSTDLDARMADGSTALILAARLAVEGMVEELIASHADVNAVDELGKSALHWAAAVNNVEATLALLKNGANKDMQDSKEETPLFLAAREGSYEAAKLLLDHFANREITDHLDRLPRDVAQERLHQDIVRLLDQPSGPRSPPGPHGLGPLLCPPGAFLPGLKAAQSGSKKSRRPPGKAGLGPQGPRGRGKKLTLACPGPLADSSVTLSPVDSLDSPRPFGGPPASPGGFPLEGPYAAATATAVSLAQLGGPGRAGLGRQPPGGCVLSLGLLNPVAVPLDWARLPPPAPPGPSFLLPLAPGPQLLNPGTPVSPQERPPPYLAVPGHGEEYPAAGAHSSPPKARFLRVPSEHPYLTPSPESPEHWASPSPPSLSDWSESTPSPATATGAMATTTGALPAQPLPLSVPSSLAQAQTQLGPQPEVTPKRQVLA

[20] = small-molecule microarray binders of probe aEGFR, primary screen, biochemical, biotinylated probe, 635/667 nm fluorescence (AID 1097); settings: higher = more signal;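 note: probe is a biotinylated anti-EGFR antibody binding compounds printed on slides; score combines fluorescence near 667 nm and signal to noise of each spot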

SMILES	composite z-score [1]	composite z-score [2]	composite z-score [3]	composite z-score [4]	composite z-score [5]	composite z-score [6]	composite z-score [7]	z-score [8]	composite z-score [9]	composite z-score [10]	composite z-score [11]	z-score [12]	z-score [13]	z-score [14]	composite z-score [15]	z-score [16]	composite z-score [17]	composite z-score [18]	composite z-score [19]	composite z-score [20]
CCCNC(=O)[C@@]1(C)c2ccccc2C(=O)N(C(C)C)[C@H]1c1ccc(CO)cc1	1.01	-0.214	-0.0704	-0.425	-0.963	0.447	1.3	-0.51 (inactive)	-0.35	-0.226	-0.535	-0.141 (inactive)	-0.712 (inactive)	-0.397 (inactive)	2.75	-1.2 (inactive)	0.0692	-0.827	-1.05	-0.174
[N-]=[N+]=NCc1ccccc1C[C@]1(C(=O)NCC(O)CO)COC(c2ccc(OCCCO)cc2)=N1 (stereo not given in full)	1.11	2.19	-0.033	-0.329	0.7	1	0.691	-1.03 (inactive)	1.1	-0.318	0.638	-0.319 (inactive)	-3.05 (inactive)	0.113 (inactive)	2.54	1.34 (inactive)	0.841	-0.185	-0.172	0.204
CC(C)(C)OC(=O)CC[C@@]1(C(=O)N2CCOCC2)N=C(c2ccc(OCCCO)cc2)O[C@@H]1c1ccccc1N=[N+]=[N-]	0.0033	1.13	0.213	0.883	1.43	1.75	1.29	0.97 (inactive)	1.57	0.142	1.53	0.501 (inactive)	-0.165 (inactive)	0.404 (inactive)	3.67	1.29 (inactive)	0.0769	0.952	1.06	0.127
O=C1c2ccccc2[C@@]2(Cc3ccccc3N(Cc3ccccc3)C2=O)[C@H](c2ccc(CO)cc2)N1Cc1ccccc1C(F)(F)F	0.178	-1.44	-0.083	-0.236	-0.233	0.363	0.114	-0.366 (inactive)	-0.0954	-0.125	-0.325	0.376 (inactive)	-0.666 (inactive)	-1.11 (inactive)	2.03	0.127 (inactive)	-0.222	-0.848	0.117	-0.243
O=C(NCc1ccccc1)[C@@H]1c2ccccc2C(=O)N(C2CCCCC2)[C@H]1c1ccc(CO)cc1	-1.15	0.149	-0.0407	0.57	-0.287	1.68	1.38	-1.48 (inactive)	-0.309	-0.283	1.47	-0.406 (inactive)	-0.577 (inactive)	0.39 (inactive)	2.53	-0.175 (inactive)	-0.322	1.41	1.03	-0.352
Cc1ccc(F)cc1S(=O)(=O)N[C@@H]1CCN(Cc2ccc(C(F)(F)F)cc2)C1	-0.234	0.588	-0.198	-1.06	-1.26	0.0824	-0.19	-3.87 (inactive)	-0.47	-0.283	1.14	-1.27 (inactive)	-20.3 (active)	-1.1 (inactive)	1.08	-4.8 (inactive)	-0.227	0.412	-0.145	-0.218
Cc1ccc(S[C@]2(C(=O)NCCN3CCOCC3)CC(=O)N(C3CCCCC3)[C@@H]2c2ccc(CO)cc2)cc1	-0.0386	-0.439	-0.158	0.123	0.825	1	1.09	0.046 (inactive)	0.283	-0.0645	1.05	-0.0801 (inactive)	-0.134 (inactive)	-0.942 (inactive)	3.05	-0.114 (inactive)	-0.072	0.218	0.404	-0.111
O=C1C[C@@](C(=O)O)(c2ccc([N+](=O)[O-])cc2)[C@@H](c2ccc(CO)cc2I)N1C1CCCCC1	0.0508	0.0298	-0.0256	0.798	1.11	1.39	0.94	-1.26 (inactive)	0.797	0.12	0.222	-1.09 (inactive)	-6.54 (inactive)	0.173 (inactive)	2.54	2.15 (inactive)	0.0539	0.373	1.06	-0.0828
O=C1C2C=CC(C(O)C3CC=CCC3)N(n3cnnc3)C2C(=O)N1Cc1ccccc1 (stereo not given)	0.61	0.43	-0.158	-1.03	-1.23	0.998	0.518	0.37 (inactive)	-0.354	0.12	1.07	-0.504 (inactive)	0.196 (inactive)	0.0633 (inactive)	1.09	-1.09 (inactive)	-0.223	-1.05	-0.686	-0.314
CC[C@@H]1C=C(C(=O)O)[C@H](c2ccc(C(C)C)cc2)N1S(=O)(=O)c1ccc(C)cc1	0.341	1.41	0.412	1.12	1.75	1.91	0.908	-2.32 (inactive)	1.64	0.0401	1.53	-0.921 (inactive)	0.242 (inactive)	-1.07 (inactive)	3.03	-0.29 (inactive)	0.678	-0.0177	1.03	0.516
